Sampled rows, rich in hits. Any-hit rate of the full collection: about 0.97%.
GASC-1 inh: human JMJD2C demethylase inhibition; Q9H3R0; GST-JMJD2C(1-420) H3K9me3 demethylation, DELFIA europium; inhibition, % at 2.35 µM; hit rate 0.069% among 330,000;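 active = more than half of a compound's replicate wells show inhibition beyond 50%, single wells judged on their own value; inconclusive = some, but no more than half, of replicates pass 50% inhibition; inactive = no replicate passes 50% inhibition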;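 note: signal counts dimethyl H3K9 product captured on neutravidin plate; 0% = median of DMSO wells and 100% = 0.3 times that DMSO median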
Target sequence (Q9H3R0 1-420 limits assumed): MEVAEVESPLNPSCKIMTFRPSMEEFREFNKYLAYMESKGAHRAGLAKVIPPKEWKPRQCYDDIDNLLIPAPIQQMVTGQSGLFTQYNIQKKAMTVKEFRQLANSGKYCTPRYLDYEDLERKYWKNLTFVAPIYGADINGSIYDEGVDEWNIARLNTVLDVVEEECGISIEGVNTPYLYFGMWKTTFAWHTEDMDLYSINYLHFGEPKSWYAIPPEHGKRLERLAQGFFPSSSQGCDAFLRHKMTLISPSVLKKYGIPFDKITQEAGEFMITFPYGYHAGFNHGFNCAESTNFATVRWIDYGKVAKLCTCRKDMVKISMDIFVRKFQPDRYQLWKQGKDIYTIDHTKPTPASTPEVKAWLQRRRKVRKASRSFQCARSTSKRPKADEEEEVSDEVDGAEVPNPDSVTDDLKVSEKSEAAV
RPL19A TOR yeast: alters RPL19A-GFP fluorescence in TOR pathway yeast screen. S. cerevisiae RPL19A-GFP strain, flow cytometry, 3 h; active compounds read low. percent response vs DMSO, % at 10 µM. hit rate 0.3% among 330,000;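 active = percent response vs DMSO below 50%; inconclusive = fewer than 70 events counted for the yeast strain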;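 note: median channel GFP fluorescence of the barcoded RPL19A-GFP strain; ratio of sample median GFP to plate DMSO average so 100% = DMSO; lower means less RPL19A-GFP as with rapamycin TOR inhibition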
LAP4-GFP MLPCN: yeast TOR pathway LAP4-GFP modulation | S. cerevisiae LAP4-GFP multiplex, flow cytometry GFP, 3 h; median GFP as percent of DMSO wells | GFP response vs DMSO, % at 10 µM | hit rate 0.34% among 320,000;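 active = GFP response vs DMSO above a set limit, about the screen mean plus 3 SD, cut at about 150% in these data; inconclusive = under 70 cell events counted for the yeast strain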
MEP2-GFP yeast: yeast TOR pathway MEP2-GFP modulation | GFP response vs DMSO, % at 10 µM | AID 2016 | S. cerevisiae MEP2-GFP strain, flow cytometry GFP, 3 h; 100% = DMSO control level | hit rate 0.51% among 330,000;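 active = GFP response versus DMSO above a set limit, roughly screen mean plus 3 SD, cut at about 180% in these data; inconclusive = fewer than 70 cells counted for a yeast strain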;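 note: median GFP fluorescence of the barcode-gated MEP2-GFP cells per well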
AGP1-GFP MLPCN: alters AGP1-GFP fluorescence in TOR pathway yeast screen. S. cerevisiae AGP1-GFP multiplex flow cytometry, 3 h; GFP as percent of DMSO wells. hit rate 0.02% among 320,000. GFP response vs DMSO, % at 10 µM;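 active = GFP response relative to DMSO above a set limit, near screen average plus 3 SD, cut at about 150% in these data; inconclusive = fewer than 70 cells counted for the yeast strain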;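 note: median GFP channel fluorescence of the gated AGP1 strain per well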
CIT2 TOR yeast: yeast TOR pathway CIT2-GFP modulation; S. cerevisiae CIT2-GFP strain, flow cytometry, 3 h; 100 means same as DMSO wells; GFP response vs DMSO, % at 10 µM; hit rate 0.065% among 320,000;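 active = GFP response relative to DMSO above a set limit, near the screen mean plus 3 SD, cut at about 150% in these data; inconclusive = Fewer than 70 cells measured for a yeast strain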;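 note: ratio of well median GFP fluorescence to mean of DMSO wells on the plate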
An asterisk follows results filed as active; ? = inconclusive; nt = no result given; [ ] = dose if it differs, or a comment.

SMILES | GASC-1 inh | RPL19A TOR yeast | LAP4-GFP MLPCN | MEP2-GFP yeast | AGP1-GFP MLPCN | CIT2 TOR yeast
O=c1ccc2cc(OC3O[C@H](CO)[C@@H](O)[C@H](O)[C@H]3O)c(O)cc2o1 (some centres undefined) | nt | 41.0*[may fluoresce violet] | 94.0 | 208.1*[may fluoresce violet] | ? | ?
C[C@]12CCC(=O)C(O)=C1CC[C@@H]1[C@@H]2CC[C@]2(C)C(=O)CC[C@@H]12 | -12.5 | ? | 454.4*[may fluoresce red] | 90.5 | 80.5 | 77.5
Cc1ccc(OCC(=O)NCCN2CCN(C(=O)COc3ccc(C)cc3)CC2)cc1 | 1.9 | 50.2 | 85.8 | 251.4*[may fluoresce violet] | ? | ?
CCC(C)N1C(=O)/C(=C\c2cnc(N(C)C)nc2)C(=O)NC1=S (centres undefined) | 4.1 | 97.2 | 161.8* | 89.4 | 93.7 | 79.6
C[C@]12CCC3C(CC[C@H]4C[C@@H](O)CC[C@]34C)C1CCC2=O (some centres undefined) | 7.8 | 96.7 | 114.4 | 106.5 | 97.5 | 94.8
Cc1ccc(S(=O)(=O)N(C)N=O)cc1 | nt | 96.0 | 121.1 | 95.5 | 85.5 | 83.9
COC(=O)C1=C(c2c(C)noc2C)C[C@@H]2CC[C@H]1N2C(=O)NCCO | 0.6 | 97.1 | 113.8 | 97.1 | 107.5 | 101.8
O=c1c2ccccc2nc(-c2ccccc2)n1-c1ccccc1 | 7.2 | 98.1 | 99.8 | 88.2 | 96.1 | 95.8
COP(=O)(Cc1ccc(C#N)o1)OC | 5.6 | 102.8 | nt | 107.3 | nt | nt
O=C1NC(=O)N(Cc2ccccc2Cl)C(=O)/C1=C/c1cccs1 | ? | 95.0 | 133.4 | 82.8 | 81.4 | 77.3
CCCC(=O)c1ccc(CP(=O)(OCC)OCC)o1 | 4.7 | 36.4*[may fluoresce violet] | nt | 310.5*[may fluoresce violet] | nt | nt
Cc1ccc(OCC(=O)N2CCN(Cc3cccnc3)CC2)cc1 | -2.6 | 102.3 | 101.0 | 110.5 | 100.6 | 115.7
COc1ccc(CCNCc2ccncc2)cc1 | -0.1 | 84.6 | 90.3 | 89.9 | 80.3 | 83.6
Cc1cccc(N2C(=O)/C(=C/c3ccc(CN(CCC#N)S(C)(=O)=O)o3)C(=O)NC2=S)c1 | 5.8 | 101.9 | 100.4 | 103.6 | 107.9 | 107.0
FC(F)(F)c1ccccc1NC1=NCCCS1 | 6.0 | 33.5*[may fluoresce violet] | 62.9 | 255.3*[may fluoresce violet] | ? | ?
O=c1c2ccccc2[se]n1-c1ccccc1 | -11.9 | 39.1*[may fluoresce violet] | ? | 157.0 | ? | ?
COCc1cc(OC(=O)N(C)C)nc2c1c(C)nn2C | 62.8* | 99.3 | 112.2 | 102.7 | 110.8 | 100.9
C[C@]12CCC3[C@@H](CC[C@@H]4C[C@H](O)CC[C@]34C)[C@@H]1CCC2=O (some centres undefined) | nt | 95.9 | 129.4 | 96.1 | 94.5 | 74.3
O=c1c2ccccc2nc(-c2ccccc2)n1-c1cccnc1 | -2.5 | 19.1*[may fluoresce violet] | 91.7 | 254.3*[may fluoresce violet] | ? | ?
COc1ccc(CCNCc2ccccc2)cc1 | -3.0 | 60.5 | 67.4 | 230.4*[may fluoresce violet] | ? | ?
Cc1n[nH]c(C)c1CCN | -4.0 | 59.5 | 65.6 | 235.2*[may fluoresce violet] | ? | ?
Oc1c(Br)c(Br)c(Br)c(Br)c1Br | 5.9 | 88.4 | 145.3 | 94.7 | 73.7 | 79.7
C#CCOc1cc(C2C3=C(COC3=O)Nc3cc4c(cc32)OCO4)ccc1OC (centres undefined) | -12.4 | 108.2 | 123.1 | 171.8 | 102.7 | 164.5*
Nc1c(C(=O)NCC2CCCO2)c2nc3ccccc3nc2n1Cc1ccco1 (centres undefined) | -8.1 | 97.2 | 98.7 | 518.0*[may fluoresce violet] | 17.7 | ?
COC(=O)C1=C(c2ccc(-c3ccccc3)c(F)c2)C[C@@H]2CC[C@H]1N2C(=O)NC1Cc2ccccc2C1 | 2.5 | 96.6 | 96.9 | 92.7 | 94.9 | 95.2
Cc1ccc(N2C(=O)/C(=C/c3ccc(CN(CCC#N)S(C)(=O)=O)o3)C(=O)NC2=S)cc1C | 5.9 | 64.4 | 97.4 | 198.2*[may fluoresce violet] | 22.9 | ?
CCCNC(=O)c1c(N)n(Cc2ccco2)c2nc3ccccc3nc12 | -2.3 | 93.7 | 96.9 | 106.8 | 22.6 | ?
Cc1cc(OC(=O)N(C)C)nc2c1c(C)nn2C | -2.1 | 101.0 | 104.2 | 94.0 | 110.5 | 100.0

High-throughput results as filed in PubChem BioAssay.
